HIF-2a block: inhibitors of HIF-2a. 786-0 RCC cells HIF-2a reporter, luciferase luminescence, overnight. AID 624352. inhibition, % at 18.8 µM. actives 0.72% (n = 360,000);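 active means inhibition of the luminescence signal of 40% or more relative to plate controls, in a single-dose primary screen at 18.75 µM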
EBV LMP1 NFkB: Epstein-Barr LMP1 NF-kappaB reporter inhibition. LMP1-induced NF-kappaB luciferase reporter cells, luminescence. inhibition, % at 12.5 µM. actives 0.69% (n = 350,000). AID 504558; in the data active means inhibition above about 41%;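 further: 0% = neutral control wells and 100% = reference inhibitor control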
TWEAK Fn14 block: inhibitors of TWEAK-Fn14 interaction signaling; AID 1159606; inhibition, % at 10 µM; actives 2% (n = 360,000); TWEAK-stimulated Fn14 reporter cells, luciferase luminescence, 8 h; in the data active means inhibition above about 50%
MITF TRPM1 inh: MITF TRPM1 promoter inhibition in SK-MEL-5 cells | SK-MEL-5 TRPM1 promoter luciferase, 24 h | inhibition, % at 12.5 µM | actives 0.83% (n = 330,000) | AID 488899;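 active means mean inhibition across replicates of 60% or more, whatever share of single replicates reaches that level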
Peg3 prom inh: inhibitors of Peg3 promoter | HeLa PEG-Prom luciferase reporter, luminescence, overnight | inhibition, % at 20 µM | actives 1.7% (n = 360,000);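 active means inhibition of at least 50% at 20 µM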
TROY signal inh: inhibitors of TROY-dependent NF-kB signaling. Q293 LMP1-TROYcd NF-kB luciferase reporter, 4 h. inhibition, % at 10 µM. actives 0.98% (n = 360,000);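 active means compounds whose plate-normalised and pattern-corrected inhibition of the luciferase reporter signal at the single screening dose is 50% or more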
Mdm2-MdmX confirm: confirmation of inhibitors of human Mdm2/MdmX interaction, set 2. shares compounds with HIF-2a block. SaOS-2 split-luciferase Mdm2/MdmX complementation, luminescence. inhibition, % at 8 µM. actives 99% (n = 740). AID 504601;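 active means mean inhibition of the luminescence signal across two replicates at or above 26 percent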
Target sequence (O15151 whole entry, looked up): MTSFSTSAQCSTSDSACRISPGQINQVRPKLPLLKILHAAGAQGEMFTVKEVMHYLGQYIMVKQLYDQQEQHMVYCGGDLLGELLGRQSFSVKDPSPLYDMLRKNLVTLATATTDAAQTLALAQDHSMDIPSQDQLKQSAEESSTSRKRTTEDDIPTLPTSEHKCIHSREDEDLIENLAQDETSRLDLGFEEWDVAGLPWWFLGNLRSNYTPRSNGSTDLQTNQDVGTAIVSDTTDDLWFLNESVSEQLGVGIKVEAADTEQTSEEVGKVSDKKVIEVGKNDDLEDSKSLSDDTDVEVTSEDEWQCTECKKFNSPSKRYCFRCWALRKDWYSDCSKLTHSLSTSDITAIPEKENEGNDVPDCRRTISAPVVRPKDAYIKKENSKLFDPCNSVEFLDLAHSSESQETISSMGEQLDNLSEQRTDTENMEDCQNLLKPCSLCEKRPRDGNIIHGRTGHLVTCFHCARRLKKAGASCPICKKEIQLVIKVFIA
Target sequence (Q00987 whole entry, looked up): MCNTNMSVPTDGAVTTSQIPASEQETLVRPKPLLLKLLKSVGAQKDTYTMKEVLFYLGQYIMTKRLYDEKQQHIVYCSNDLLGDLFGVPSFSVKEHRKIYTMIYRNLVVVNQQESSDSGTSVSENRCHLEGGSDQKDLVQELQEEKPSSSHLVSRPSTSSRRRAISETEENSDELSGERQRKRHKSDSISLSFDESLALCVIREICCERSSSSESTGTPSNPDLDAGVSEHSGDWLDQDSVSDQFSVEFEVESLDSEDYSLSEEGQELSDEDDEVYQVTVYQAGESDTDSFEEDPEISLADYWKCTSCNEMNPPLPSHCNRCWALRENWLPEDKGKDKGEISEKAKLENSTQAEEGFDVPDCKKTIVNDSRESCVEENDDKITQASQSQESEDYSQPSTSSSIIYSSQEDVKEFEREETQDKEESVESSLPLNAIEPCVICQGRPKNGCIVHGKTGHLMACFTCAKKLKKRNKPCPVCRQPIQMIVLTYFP
HIF-2a conf: confirmation of HIF-2a inhibitors; shares compounds with HIF-2a block; AID 651580; 786-0 RCC cells, HIF-2a luciferase reporter luminescence, overnight; inhibition, % at 18.8 µM; actives 56% (n = 1,800);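 active means mean inhibition across four replicates of at least 40 percent at the single tested concentration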
HIF-1a cs: inhibits HIF-1a reporter, a counter-screen for HIF-2a inhibitors | shares compounds with HIF-2a block | MiaPaCa-2 HIF-1a luciferase reporter, desferoxamine, overnight | inhibition, % at 18.8 µM | actives 72% (n = 1,800) | AID 651589;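 active means mean inhibition of the reporter signal across four replicates at the single tested dose of 50% or more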
* hit, by the source's call; . = no result shown. Shown are actives, neighbours in structure and some others; about 4% of the full set was active somewhere.

SMILES | HIF-2a block | EBV LMP1 NFkB | TWEAK Fn14 block | MITF TRPM1 inh | Peg3 prom inh | TROY signal inh | HIF-2a conf | HIF-1a cs | others
Cc1nc2cc(-c3cccc(F)c3)nn2c(C)c1CCC(=O)N1CCC2(CC1)OCCO2 | 75.2* | -3.3 | -17.8 | 6.1 | -50.8 | -27.8 | 82.4* | 52.7*
Cc1nc2ccccc2c(=O)n1-c1ccc(-c2ccccc2)cc1 | -20.3 | -1.7 | 9.6 | -5.7 | 21.7 | 4.8 | . | .
CCCNC(=O)N1[C@H]2CC[C@@H]1C(C(=O)OC)=C(c1ccc(F)cc1F)C2 | 2.7 | -1.3 | 9.9 | -18.8 | -7.1 | -14.1 | . | .
COc1ccc(CC2NCC(O)C2OC(C)=O)cc1 (stereo not given) | 82.4* | 88.2* | 100.5* | 91.5* | 108.5* | 87.6* | 85.3* | 104.7*
CNC(C)Cc1ccccc1Sc1ccc(O)cc1 (stereo not given) | 50.1* | -22.6 | -6.2 | -11.1 | 8.9 | 18.4 | -0.2 | 48.9
Cc1c(C(=O)c2cccc3ccccc23)c2cccc3c2n1[C@H](CN1CCOCC1)CO3 | 69.7* | 13.9 | -4.1 | 57.8 | 79.4* | -44.6 | 45.9* | 78.8*
CCN(CC)c1ccc(/C=C/[N+](=O)[O-])cc1 | -2.7 | 2.6 | -6.2 | 15.7 | 6.9 | -5.3 | . | .
CCOC(=O)[C@]12Cc3cc(C)ccc3[C@H]1N(C(C)C)C(=O)c1ccccc12 | 87.8* | . | -59.1 | . | . | 18.0 | 92.6* | 107.7*
CCOC(=O)[C@]12Cc3cc(OC)ccc3[C@H]1N(C1CCCCC1)C(=O)c1cc(OC)ccc12 | 87.6* | . | 11.4 | . | . | 54.7* | 89.2* | 105.2*
C=C(C)CSc1nnc([C@@H](N)Cc2c[nH]c3ccccc23)o1 | 2.9 | -2.9 | -2.5 | 2.9 | 4.6 | -12.2 | . | .
NC(Cc1ccccc1Cl)c1nn[nH]n1 (stereo not given) | 10.5 | -3.4 | 14.5 | . | 1.9 | 0.3 | . | .
O=C(Nc1cccc(OC(=O)N2CCCCC2)c1)N1CCCCC1 | 13.8 | 8.5 | 0.8 | 7.7 | 10.7 | 0.8 | . | .
COC(=O)C1=C(c2ccc(S(C)(=O)=O)cc2)C[C@@H]2CC[C@H]1N2C(=O)NC(C)C | 9.8 | -7.5 | 0.0 | 2.0 | 1.2 | 1.1 | . | .
c1ccc(P(c2ccccn2)c2ccccn2)cc1 | 58.4* | -0.1 | 12.1 | 3.9 | 13.0 | 59.3* | 2.4 | -6.2
CC(=O)Nc1ccc(OC(=O)N2CCCCC2)cc1 | 85.4* | 2.6 | -8.0 | 7.1 | -3.0 | 7.8 | 95.4* | 53.2*
COc1ccc(CC(=O)N2CCN(C)CC2)cc1 | -9.6 | 2.5 | 18.4 | 2.6 | 6.4 | 4.6 | . | .
C[C@@H]1O[C@@H](O[C@@H]2C=C3CC[C@@H]4C(CC[C@]5(C)[C@@H](c6ccc(=O)oc6)CC[C@]45O)[C@@]3(C)CC2)[C@H](O)[C@H](O)[C@H]1O (stereo not given in full) | 85.9* | 82.3* | 85.9* | 83.4* | 107.0* | 50.9* | 46.4* | 104.6*
O=C(c1ccc(F)c([N+](=O)[O-])c1)N1CC2CC(C1)c1cccc(=O)n1C2 (stereo not given) | 30.5 | 1.2 | 11.4 | 10.7 | -7.8 | 2.0 | . | .
COc1cc(C)c(CN2CC=C(c3ccc(F)cc3)CC2)cc1C | 23.1 | -9.1 | 7.9 | -5.6 | 17.1 | 20.1 | . | .
O=[N+]([O-])c1cccc(NP(=O)(Oc2ccccc2)Oc2ccccc2)c1 | 42.0* | 3.5 | 10.9 | 15.3 | 42.6 | 2.5 | 42.8* | 47.0
COC(=O)C(Cc1ccc(N(CCCl)CCCl)cc1)N=Cc1ccccc1O (stereo not given) | 72.0* | 72.8* | 35.3 | 62.2* | 97.0* | 32.7 | -4.6 | 100.3* | Mdm2-MdmX confirm=102.7*
CC1CCCCC1NC(=O)CNC(=S)N1CC2CC(C1)c1cccc(=O)n1C2 (stereo not given) | 5.1 | 3.9 | -1.0 | 2.9 | 2.8 | 10.4 | . | .
NC(N)=N/N=C/c1cn(-c2ccccc2)nc1-c1cccs1 | -33.6 | 8.5 | 12.8 | 43.6 | 105.7* | -34.9 | . | . | Mdm2-MdmX confirm=103.5*
C[C@@H]1COc2cccc(N3CCN(C)CC3)c2S(=O)(=O)N1 | -6.5 | . | 2.9 | . | . | -5.9 | . | .
CC(=O)O[C@@H]1CC[C@]2(C)C3CC[C@]4(C)C(=O)[C@H](O)CC4C3[C@@H](OC(C)=O)C[C@H]2C1 (stereo not given in full) | 19.0 | 6.7 | 52.8* | 11.4 | 8.7 | 30.3 | . | .
SMILES | HIF-2a block | EBV LMP1 NFkB | TWEAK Fn14 block | MITF TRPM1 inh | Peg3 prom inh | TROY signal inh | HIF-2a conf | HIF-1a cs | others
CC[C@@]1(O)C(=O)OCc2c1cc1n(c2=O)Cc2cc3c(NC(=O)CN)cccc3nc2-1 | 20.6 | 76.7* | -8.8 | 42.2 | -2.0 | 18.6 | . | . | Mdm2-MdmX confirm=97.2*
[N-]=[N+]=NCCN1CCC(O)CCC1=O (stereo not given) | 2.1 | 4.2 | -2.7 | -3.7 | 2.5 | -2.8 | . | .
CC(C)[C@H]1C(=O)O[C@H](C(C)C)C(=O)N(C)[C@@H](C(C)C)C(=O)O[C@H](C(C)C)C(=O)N(C)[C@@H](C(C)C)C(=O)O[C@H](C(C)C)C(=O)N1C | -62.8 | 56.3* | 55.9* | 77.5* | 33.1 | 56.2* | . | . | Mdm2-MdmX confirm=93.7*
COc1ccc(N2C(=O)CC(N3CCC(n4c(=O)[nH]c5ccccc54)CC3)C2=O)cc1 (stereo not given) | 17.2 | 8.1 | 0.4 | -10.2 | 9.4 | -10.2 | . | .
COc1ccccc1C=C1C(=O)NC(=S)NC1=O | 3.2 | 7.8 | 0.3 | 4.6 | -1.8 | 2.7 | . | .
C=C1C(=O)O[C@@H]2C[C@@H](C)[C@@H]3C=CC(=O)[C@@]3(C)[C@@H](O)[C@H]12 | 96.7* | 94.2* | 104.2* | 105.8* | 92.2* | 32.2 | . | . | Mdm2-MdmX confirm=100.2*
CC1=CC2OC3CC4OC(=O)C=CC=CC(=O)OCCC(C)C(O)C(=O)OCC2(CC1O)C4(C)C31CO1 (stereo not given) | 75.4* | 84.6* | 96.0* | 86.1* | 100.7* | 84.4* | 72.1* | 103.0*
Cc1cccc(NC(=O)COC(=O)c2cc(C)n(C3CC3)c2C)c1 | -14.4 | -2.5 | -0.1 | 4.4 | -21.8 | -6.3 | . | .
COC(=O)C12OCC34C(CC5C(C)=C(O)C(=O)CC5(C)C3C(O)C1O)OC(=O)C(OC(=O)/C=C(\C)C(C)C)C24 (stereo not given) | 75.2* | 95.4* | 94.8* | 84.6* | 102.7* | 84.7* | 68.9* | 105.7*
CCN(CC)Cc1c[nH]c2ccccc12 | 9.0 | -6.1 | 6.7 | 12.7 | -5.8 | 17.1 | . | .
COc1cc2c(cc1O)C[C@H]1NCCc3cc4c(c-2c31)OCO4 | 50.3* | -2.3 | -1.4 | 22.6 | 43.9 | -11.9 | 35.4 | 104.0*
COc1cc(/C=C/[N+](=O)[O-])ccc1O | 69.7* | 9.3 | -6.1 | 56.8 | 17.6 | 3.1 | 52.1* | 20.6

Screening data (PubChem)
